# Test results: ChEMBL document CHEMBL3988442, “University of Dundee, Small-Polar-MMV Screening Library” (2021)
# Biological target: T1, Methionyl-tRNA synthetase, putative (Leishmania donovani (strain BPK282A1)) (UniProt E9BF75)
# T1 sequence (whole entry): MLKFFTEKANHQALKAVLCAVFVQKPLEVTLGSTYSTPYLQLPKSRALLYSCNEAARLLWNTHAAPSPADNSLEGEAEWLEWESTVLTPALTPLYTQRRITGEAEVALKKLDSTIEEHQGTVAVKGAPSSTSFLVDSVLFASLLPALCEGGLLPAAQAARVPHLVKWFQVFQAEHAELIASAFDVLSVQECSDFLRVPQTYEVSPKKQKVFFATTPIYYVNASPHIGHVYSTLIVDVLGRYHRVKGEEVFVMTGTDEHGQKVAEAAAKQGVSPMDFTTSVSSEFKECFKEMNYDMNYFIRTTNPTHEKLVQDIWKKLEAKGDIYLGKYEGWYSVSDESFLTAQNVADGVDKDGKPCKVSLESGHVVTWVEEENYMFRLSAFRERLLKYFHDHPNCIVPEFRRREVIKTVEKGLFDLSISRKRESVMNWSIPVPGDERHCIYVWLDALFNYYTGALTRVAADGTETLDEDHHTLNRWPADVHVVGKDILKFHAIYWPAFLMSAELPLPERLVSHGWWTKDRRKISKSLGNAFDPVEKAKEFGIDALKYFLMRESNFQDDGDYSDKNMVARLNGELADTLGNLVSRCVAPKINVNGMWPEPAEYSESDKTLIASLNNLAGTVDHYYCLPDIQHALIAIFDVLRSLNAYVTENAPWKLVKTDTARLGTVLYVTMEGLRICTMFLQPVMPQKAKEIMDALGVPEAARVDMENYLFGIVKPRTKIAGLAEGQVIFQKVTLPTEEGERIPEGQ
# Assay: Leishmania donovani Methionine tRNA synthetase (LdMetRS):v7. Dose response assay
# Assay type: functional
# Parameters: conc 80 nM, time 150 minutes
smiles,measurement,setting,value
O=C(c1c[nH]cn1)N1CCC(F)(F)C2(CCN(c3ccccn3)C2)C1 (stereo not drawn),PXC50,MAX_EFFECT 10.79812207,< 4
same,PXC50,MAX_EFFECT 12.40740741,< 4
OB1OCc2ccccc21,PXC50,MAX_EFFECT 10.0456621,< 4
same,PXC50,MAX_EFFECT -0.566037736,< 4
CCc1nc(NCc2ccccn2)c2cc(CC)sc2n1,PXC50,MAX_EFFECT 4.176904177,< 4
same,PXC50,MAX_EFFECT 4.522613065,< 4
CC(C)C[C@H](N)COc1ccccc1-c1ccnn1C,PXC50,MAX_EFFECT 4.572564612,< 4
same,PXC50,MAX_EFFECT 5.733944954,< 4
Cc1nc(N2CCC(C(O)CC(C)C)CC2)c2ccsc2n1 (stereo not drawn),PXC50,MAX_EFFECT 3.626943005,< 4
same,PXC50,MAX_EFFECT 4.255319149,< 4
Cc1sc2nc(CCN)nc(N(CCN(C)C)CC3CCCO3)c2c1C (stereo not drawn),PXC50,MAX_EFFECT 8.838383838,< 4
same,PXC50,MAX_EFFECT 10.20408163,< 4
Cc1nc(N2CCCC(N)CC2)c2ccsc2n1 (stereo not drawn),PXC50,MAX_EFFECT 0.0,< 4
same,PXC50,MAX_EFFECT 3.10880829,< 4
Cc1sc2nc(CN3CCOCC3)nc(NC3CC3)c2c1C,PXC50,MAX_EFFECT 8.673469388,< 4
same,PXC50,MAX_EFFECT 8.838383838,< 4
COCCNc1nc(N2CCCC2)nc2sc3c(c12)CCCC3,PXC50,MAX_EFFECT 20.83333333,< 4
same,PXC50,MAX_EFFECT 36.40350877,< 4
Cc1nc(NC(CC(C)C)C(=O)O)c2c3c(sc2n1)CCCC3 (stereo not drawn),PXC50,MAX_EFFECT 16.83673469,< 4
same,PXC50,MAX_EFFECT 16.91919192,< 4
COCCNc1nc(C)nc2sc3c(c12)CCCC3,PXC50,MAX_EFFECT 3.174603175,< 4
same,PXC50,MAX_EFFECT 4.266666667,< 4
COCCNc1nc(-c2cccnc2)nc2sc(C)c(C)c12,PXC50,"BOTTOM 0.74162584, HILLSLOPE 1.235225767, MAX_EFFECT 62.1761658, TOP 100.0",4.17
same,PXC50,"BOTTOM 1.893882354, HILLSLOPE 1.640156685, MAX_EFFECT 57.9787234, TOP 75.89886764",4.31
OCc1ccc(Cl)cc1Cl,PXC50,MAX_EFFECT 13.11787072,< 3
same,PXC50,MAX_EFFECT 18.35853132,< 3
O=C(CC1CCCCC1)N1CCC(c2ncc3c(n2)CCNC3)CC1,PXC50,MAX_EFFECT 14.51247166,< 4
same,PXC50,MAX_EFFECT 29.90654206,< 4
Cc1nc(NCc2ccccn2)c2cc(C)sc2n1,PXC50,MAX_EFFECT 3.015075377,< 4
same,PXC50,MAX_EFFECT 6.633906634,< 4
Nc1noc2ccc(-c3cnc4ccc(NCc5ccncc5)nn34)cc12,PXC50,MAX_EFFECT 14.75826972,< 4
same,PXC50,MAX_EFFECT 25.87719298,< 4
CCc1nc(NC(C(=O)O)C(C)C)c2cc(CC)sc2n1 (stereo not drawn),PXC50,MAX_EFFECT 9.289617486,< 4
same,PXC50,MAX_EFFECT 12.29946524,< 4
FC(F)(F)c1nc(N2CCCC2)nc2c1CCCCC2,PXC50,MAX_EFFECT 2.290076336,< 4
same,PXC50,MAX_EFFECT 5.793450882,< 4
Clc1ccccc1CN1CCc2nc(Nc3ccccc3)ncc2C1,PXC50,MAX_EFFECT 23.92344498,< 4
same,PXC50,MAX_EFFECT 25.2285192,< 4
CCC(CO)Nc1nc(CSc2ccccc2)nc2sc(C)c(C)c12 (stereo not drawn),PXC50,MAX_EFFECT 23.49726776,< 4
same,PXC50,MAX_EFFECT 24.06417112,< 4
CCc1nc(NCCOC)c2c3c(sc2n1)CCC3,PXC50,MAX_EFFECT 5.793450882,< 4
same,PXC50,MAX_EFFECT 9.41475827,< 4
NCc1ccc(Cl)cc1Cl,PXC50,MAX_EFFECT 13.60691145,< 3
same,PXC50,MAX_EFFECT 15.77946768,< 3
CS(=O)(=O)N1CCN(c2ccc3ccc(C(=O)NC4Cc5ccccc5C4)cn23)CC1,PXC50,"BOTTOM 1.298239116, HILLSLOPE 2.724135748, MAX_EFFECT 51.19617225, TOP 47.98570818",5.08
same,PXC50,"BOTTOM 7.56395186, HILLSLOPE 1.844448201, MAX_EFFECT 55.57586837, TOP 59.35407924",4.75
Cc1sc2nc(-c3cccs3)nc(NCCN3CCOCC3)c2c1C,PXC50,MAX_EFFECT 8.542713568,< 4
same,PXC50,MAX_EFFECT 8.5995086,< 4
Cc1nc(N(Cc2ccncc2)CC2CCCO2)c2ccsc2n1 (stereo not drawn),PXC50,MAX_EFFECT 13.31592689,< 4
same,PXC50,MAX_EFFECT 17.75456919,< 4
Cc1nc(NCCS(N)(=O)=O)c2c(-c3ccccc3)csc2n1,PXC50,MAX_EFFECT 6.870229008,< 4
same,PXC50,MAX_EFFECT 12.34256927,< 4
CCOCCCNc1nc(-c2ccc(C)cc2)cc(C(F)(F)F)n1,PXC50,MAX_EFFECT 5.102040816,< 4
same,PXC50,MAX_EFFECT 5.808080808,< 4
N[C@H](COc1cccc(F)c1Oc1ccc(Cl)cc1)Cc1ccccc1,PXC50,"BOTTOM 1.014480123, HILLSLOPE 1.236846962, MAX_EFFECT 63.97515528, TOP 100.0",4.22
same,PXC50,"BOTTOM 4.768215501, HILLSLOPE 2.241755438, MAX_EFFECT 75.26652452, TOP 100.0",4.22
CS(=O)(=O)N1CCN(c2ccc3ccc(C(=O)NCc4ccccc4)cn23)CC1,PXC50,"BOTTOM 9.61795032, HILLSLOPE 2.1052237, MAX_EFFECT 58.50091408, TOP 60.20064035",4.73
same,PXC50,"BOTTOM -0.0629, HILLSLOPE 2.117070317, MAX_EFFECT 53.11004785, TOP 51.4182088",5.1
CN(CCO)c1nc(-c2cccs2)nc2sc3c(c12)CCCC3,PXC50,MAX_EFFECT 31.46666667,< 4
same,PXC50,MAX_EFFECT 36.50793651,< 4
Cc1nc(N2CCN(c3ccccn3)CC2)c2c3c(sc2n1)CCCC3,PXC50,MAX_EFFECT 22.61306533,< 4
same,PXC50,MAX_EFFECT 22.85012285,< 4
Nc1noc2ccc(-c3cnc4ccc(NCC5CCCO5)nn34)cc12 (stereo not drawn),PXC50,MAX_EFFECT 19.33842239,< 4
same,PXC50,MAX_EFFECT 25.0,< 4
C[C@@H](Oc1cc(-n2cnc3cc(N)ccc32)sc1C(N)=O)c1ccccc1Cl,PXC50,MAX_EFFECT 24.18604651,< 4
same,PXC50,MAX_EFFECT 25.87412587,< 4
Cc1sc2nc(C(F)(F)F)nc(N3CCC(NS(C)(=O)=O)CC3)c2c1C,PXC50,MAX_EFFECT 0.0,< 4
same,PXC50,MAX_EFFECT 1.305483029,< 4
